In PubChem BioAssay (NCI):
About 83,000 compounds went through this panel and 20% of them were active in at least one assay; those are over-represented in the sample as a whole.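 96-well plates, one dose, 48 hours. Percent growth reported; active if below 10.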 A number with no mark means an inactive call. Calls of active or inactive are those of the source.

system: ACHN renal; assay: NCI-60 one-dose screen, 48 h (100 = growth as untreated, 0 = no growth, -100 = all killed); settings: 10 µM unless noted

| Compound | growth |
| --- | --- |
| CCCCN1C=CCN(CCCC)C1 | 98.1% |
| Cc1nn(-c2ccccc2)c(Cl)c1/C=N\N=c1/sc2ccccc2n1C | 107% |
| COc1cc(CC(=O)n2ncc3ccc(N)cc32)cc(OC)c1OC | 94.9% |
| Cn1cc(-c2nc(-c3c[nH]c4c(Cl)nccc34)cs2)c2cc(Br)ccc21 | 76.5% |
| CCNc1nc2ccc(Nc3ccnc4cc(Cl)ccc34)cc2[nH]1 | 103% |
| Cc1ncc(C(=O)Nc2ccc(CN3CCN(C)CC3)c(C(F)(F)F)c2)cc1C#Cc1cnc(N)cc1C#N | -100% (active) |
| COc1cc(/C=C\c2cc(/C=C\c3ccc(O)c(OC)c3)n(C(=O)COc3ccccc3)n2)ccc1O | 18% |
| C[C@H](c1nc2ccc(N)cc2[nH]1)[C@H]1CC[C@H]2[C@@H]3CCC4=CC(=O)CC[C@]4(C)[C@H]3CC[C@]12C | 96.9% |
| CC(c1ccccc1)C(C(=O)c1ccccc1)c1ccccc1 (configuration not stated) | 48.9% |
| N#CC1=C(N)Oc2c(ccc3ccccc23)C1c1ccccc1Cl (configuration not stated) | 34% |
| N#CC(C(=O)/C(=N/NC(=O)c1ccccc1O)C(C#N)c1ccccc1)c1ccccc1 (configuration not stated) | 31% |
| C[C@@H](Nc1ncnc2ccc(-c3cnc(N)nc3)cc12)c1ccc(F)cc1 | 41.5% |
| Cc1cccc(C)c1N=c1oc2ccc(Cl)cc2nc1-c1ccccc1O | 90.7% |
| COc1cc(C2C3=C(COC3=O)N(CCO)c3cc4c(cc32)CCC4)cc(OC)c1OC (configuration not stated) | 26.1% |
| COc1cc2cc(Oc3cccc(NC(=O)Nc4cc(C(F)(F)F)cc(C(F)(F)F)c4)c3)c(C)nc2cc1OC | 5.82% (active) |
| Cc1cc(Cl)nc(N(CCNc2ccnc3cc(Cl)ccc23)Cc2ccccn2)n1 | 44.9% |
| COc1ccc(C(=O)c2cc(OC)c(OC)c(OC)c2)cc1O | 25.6% |
| N#C/C(=C\c1ccc([N+](=O)[O-])s1)c1nc2cc(Br)ccc2s1 | -56.8% (active) |
| Brc1ccc2[nH]cc(-c3cncn3CCc3ccccc3)c2c1 | 65.7% |

| Compound | growth |
| --- | --- |
| Cc1c(C)c([N+](=O)[O-])c(C)c([N+](=O)[O-])c1C | 118% |
| COc1ccc(C(=O)CC#N)cc1 | 108% |
| O=C(/C=C/c1c(-c2ccc(Cl)cc2)nn(-c2ccccc2)c1C(F)(F)F)c1ccc(Cl)cc1 | 90.7% |
| Cc1ccc(NS(=O)(=O)c2ccc(-c3cnc(C4CC4)o3)cc2)cc1C(F)(F)F | 76.4% |
| CC(C)c1ccc(Nc2ccc3c(OCCCN4CCN(C)CC4)cccc3n2)cc1 | 80.4% |
| CCN(c1ccccc1)S(=O)(=O)c1cc([N+](=O)[O-])ccc1Cl | 79.9% |
| C=C1C(=O)O[C@H]2[C@H]1CC/C(CNS(=O)(=O)c1cccc3ccccc13)=C\CC[C@@]1(C)O[C@@H]21 | 3.67% (active) |
| COc1cc(C(=O)Nc2cc3c(cc2Oc2cc(C)cc(C)c2)C(=O)N(C)[C@@H](CC(=O)N(C)O)C(=O)N3)c(Br)c(OC)c1OC | -30% (active) |
| Cc1c2cc[nH]c(=O)c2c(C)c2c1[nH]c1cc(OCCN3CCN(C)CC3)ccc12 | -17.5% (active) |
| Cn1cc(-c2csc(-c3c[nH]c4ccccc34)n2)c2ccnc(Cl)c21 | 54.2% |
| COc1ccc2nc(-c3ccc(-c4noc(-c5cc(OC)c(OC)c(OC)c5)n4)cc3)[nH]c2c1 | 97.9% |
| Cn1cc(-c2nc(-c3c[nH]c4c(Cl)nccc34)cs2)c2cc(F)ccc21 | 114% |
| O=C1NN(C(=O)c2ccccc2)C(c2ccc(Cl)c(Cl)c2)=C/C1=C\c1ccc([N+](=O)[O-])cc1 | 90.3% |
| COc1ccc(OC)c(CCn2cncc2-c2c[nH]c3ccccc23)c1 | 76.7% |
| N#Cc1c(-c2cccc([N+](=O)[O-])c2)nc(SCC(=O)c2ccc(Cl)cc2)[nH]c1=O | 103% |
| COC(=O)c1ccc2c(c1)[n+](=O)c(C(C)=O)c(C(F)(F)F)n2[O-] | -99.3% (active) |
| C#Cc1cccc(NC(=O)Nc2cccc(NC(=O)CCl)c2)c1 | -72.7% [8.25 µM] (active) |
| Cc1nc2sccn2c1-c1cn2ccsc2n1 | 99.3% |
